Source: PubChem
Only some compounds are listed: those with a hit (about 11% of all), similar ones and a draw of the others.
HCV inh: qHTS Assay for Inhibitors of Hepatitis C Virus (HCV); Huh7.5.1 HCVcc-Cre infection, luciferase reporter, 44 h; Potency, µM (doses to about 41.8 µM), inactives show at the highest dose activity change, negative = inhibition, usual class: inhibitors; actives 3.4% (n = 340,000); AID 651820, 2012
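Infectious HCVcc-Cre (~0.5 moi) was added to cells just after compound, with cells seeded 4 h earlier at 1,000 per well. Luciferase activity after 44 h culture reported infection; substrate was incubated 15 min at room temperature before reading.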
Pf growth 48h: Primary qHTS for delayed death inhibitors of the malarial parasite plastid, 48 hour incubation. P. falciparum luciferase growth in erythrocytes, 48 h. Potency, µM (highest dose often 28.7 µM), without a hit: top-dose activity change, negative = inhibition, actives largely listed as inhibitors. actives 5.9% (n = 310,000)
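Read-out is firefly luciferase luminescence from an integrated reporter in P. falciparum, so falling signal marks reduced parasite growth. Infected erythrocytes were at 2% hematocrit and 0.1% parasitemia (final) in Albumax-supplemented RPMI 1640.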
AMA1-RON2 inh: qHTS for Inhibitors of AMA1-RON; Towards Development of Antimalarial Drug Lead: Primary Screen. Plasmodium falciparum AMA1 (3D7) - RON2 peptide interaction. Potency, µM (titrated, usually from 58.2 µM), inactives show top-dose activity change, negative = inhibition, hits mostly inhibitors. AlphaScreen AMA1-biotinylated RON2 peptide binding. AID 720542, 2013. actives 0.2% (n = 360,000);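 note: 0% = vehicle wells and -100% = peptide control; nearly all actives have a fitted effect of over 45% in size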
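AMA1 (3D7) with his tag at 25 nM final met compounds first, then biotinylated RON2 peptide at 25 nM; detection used donor plus acceptor beads, 10 µg/mL apiece, read by AlphaScreen after 30 min at room temperature.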
Pf growth 96h: Primary qHTS for delayed death inhibitors of the malarial parasite plastid, 96 hour incubation; P. falciparum luciferase reporter growth, 96 h; Potency, µM (highest dose often 28.7 µM), without a hit: at the highest dose activity change, negative = inhibition, usual class: inhibitors; actives 6.9% (n = 320,000)
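Compounds incubated with erythrocytes infected by luciferase-expressing P. falciparum (2% hematocrit, 0.05% parasitemia final) for 96 hours, 37 C in 5% CO2. Growth inhibition scored as decreased luciferase luminescence.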
Numbers without * were called inactive; ? = inconclusive; · = no result given; [ ] = remark or other dose. Calls come from the whole dose curve; as a rule, active = well fitted curve in the direction sought with a large enough effect; inconclusive = small, poorly fitted or top-dose-only effect, or another doubt; inactive = no such curve, though single readings can be large; an effect the other way counts as inactive or inconclusive. Unless noted, % is set by controls: 0 for no effect and ±100 for the full control effect; potency is the fitted concentration of half-maximal effect.

SMILES	HCV inh	Pf growth 48h	AMA1-RON2 inh	Pf growth 96h
NC(=O)N/N=C/c1sc(N2CCCCC2)nc1-c1cccs1	?	·	4.1%	·
CC(C)N(Cc1nccn1C)C(=O)c1cc(COc2cccc(C(F)(F)F)c2)on1	?	10.5%	-1.0%	-14.1%
CCN(C(=O)Cn1c(=O)oc2cc(S(=O)(=O)N3CCOCC3)ccc21)c1ccccc1	15.9%	?	-4.8%	4.15µM*
CCOC(=O)[C@]12CCCC=C1N(Cc1ccccc1)C(=O)[C@H](CC(=O)N1CCCCCC1)C2	·	·	-6.2%	·
COc1ccc(S(=O)(=O)N2CCC[C@H]2C(=O)N2CCC[C@H]2C(=O)NCc2ccncc2)cc1C	·	·	7.6%	·
CC(C)OC(=O)Nc1ccc2c(c1)N(C(=O)CCN(C)C)c1ccccc1CC2	-0.2%	-22.2%	-2.5%	5.6%
CCOc1ccccc1N(CC(=O)NCCSCc1ccco1)S(=O)(=O)c1ccccc1	12.6µM*	8.28µM*	-3.4%	9.8%
COc1ccc(CC(=O)Nc2nc3ccccc3s2)cc1S(=O)(=O)N1CCOCC1	11.2µM*	?	-24.3%	?
COc1ccc(N2CCN(C(CNC(=O)c3ccc4c(c3)OCO4)c3cccnc3)CC2)cc1 (centres undefined)	13.7%	-9.9%	-9.4%	?
O=C(CSc1cccc2cccnc12)N/N=C/c1ccc(F)cc1	-9.6%	-3.5%	6.9%	10.8%
Cc1[nH]n(-c2ccccc2)c(=O)c1/C=N/NC(=O)c1cccc(F)c1	11.2µM*	10.4µM*	10.3%	-5.3%
COC(=O)[C@@H]1Cc2c([nH]c3ccccc23)C(C)(C)N1C(=O)CCl	1µM*	11.7µM*	-5.8%	?
O=C(CN1C(=O)c2ccccc2C1=O)Nc1ccc(S(=O)(=O)N2CCOCC2)cc1	9.6%	6.6%	-6.9%	?
O=C(NC12CC3CC(CC(C3)C1)C2)c1cccnc1Cl	3.6%	4.0%	1.3%	11.7µM*
COc1cc(/C=C/C(=O)N(C)CC(=O)Nc2ccccc2Br)cc2c1OCCO2	?	8.28µM*	-2.2%	?
C=CCOC(=O)C1=C(C)NC(SC)=C(C#N)C1c1cccs1 (centres undefined)	-10.0%	?	3.5%	?
O=C1CC(c2ccc(Cl)cc2)SC(N(c2ccccc2)c2ccccc2)=N1 (centres undefined)	2.6%	-15.4%	-7.4%	?
c1ccc(-c2c[n+]3c(n2-c2ccccc2)SCC3)cc1	-13.0%	1.65µM*	22.9%	0.415µM*
C=CCOc1ccc(-c2nc3c(c(=O)[nH]c(=O)n3CCCC)n2C)cc1Br	-18.2%	1.8%	-7.8%	0.6%
COc1cccc(C2=CC(=O)C[C@H](c3ccc4c(c3)OCO4)C2)c1OC	10µM*	28.4%	-28.1%	?
c1ccc(CN2CCN(c3ncnc4c3[nH]c3ccccc34)CC2)cc1	11.2µM*	0.928µM*	-19.4%	-0.3%
COc1ccc2[nH]c3c(NCCCOC(C)C)ncnc3c2c1	11.2µM*	-81.1%	2.8%	-55.9%
O=C(CNC(=O)c1ccc(Cl)cc1)OCCCOC(=O)CNC(=O)c1ccc(Cl)cc1	-26.9%	13.4%	1.3%	-9.1%
O=[N+]([O-])c1ccc(N2CCN(C(=S)Nc3ccccc3)CC2)cc1	28.4%	2.08µM*	3.6%	-14.6%
O=C(O)Cn1c(COc2ccc(Cl)cc2)nc2ccccc21	11.1%	12.4%	-7.7%	32.2%
SMILES	HCV inh	Pf growth 48h	AMA1-RON2 inh	Pf growth 96h
COc1ccc(NC(=O)c2cc(-c3ccc(C)c(C)c3O)n[nH]2)cc1Cl	2.51µM*	?	108.6%	?
COc1ccc(S(=O)(=O)CCC(=O)NCc2ccc(C)o2)cc1	4.8%	16.0%	0.0%	-9.3%
CC(C)Cc1nc2sc3c(NCc4ccco4)ncnc3c2c2c1COC(C)(C)C2	?	?	-4.4%	?
O=C(NCCC(=O)N1CCC2(CC1)NCCc1[nH]cnc12)c1cccc(Br)c1	13.0%	-10.7%	-1.4%	-15.8%
CC(C)(C)SCCNC(=O)/C=C/c1cccc([N+](=O)[O-])c1	-2.4%	41.5%	0.6%	15.9%
Cc1cccc(NC(=O)CNC(=O)CSc2nc(N)cc(N)n2)c1C	5.9%	32.8%	-1.0%	7.3%
O=C(O)C1Cc2[nH]cnc2C(c2ccccc2O)N1 (centres undefined)	9.4%	13.0%	25.0%	62.7%
CC(C)CN(C(=O)C1=NN(c2ccccc2)C(=O)CC1)c1c(N)n(Cc2ccccc2)c(=O)[nH]c1=O	3.8%	49.4%	2.3%	42.5%
CCOC(=O)[C@H]1[C@H]2COc3ccc(OC)cc3[C@@H]2N2C(=O)CN(Cc3ccc(F)cc3)C(=O)[C@@]12C	?	?	1.3%	?
O=C(c1ccc2c(c1)N(Cc1ccccc1)CCS2)N1CCCCC1	?	?	?	0.738µM*
O=C(N/C(=C\c1cccc([N+](=O)[O-])c1)C(=O)N(CCO)CCO)c1ccco1	2.2%	4.2%	-9.0%	-10.8%
CCCn1c(N)c(C(=O)CSc2nnc(C3CC3)n2Cc2ccccc2)c(=O)n(C)c1=O	?	?	8.8%	?
Cc1ccc(-n2ncc3c(N4CCC5(CC4)OCCO5)ncnc32)c(C)c1	?	·	9.3%	5.22µM*
CC1(c2cccc(Br)c2)NC(=O)N(CC(=O)N2CCc3ccccc32)C1=O (centres undefined)	10µM*	-0.6%	11.2%	?
O=C(CSc1ccc(Cl)cc1)NNC(=O)c1ccco1	6.3%	14.9%	105.9%	14.7µM*
Cc1ccc(F)c(S(=O)(=O)NC(=O)C2(C)CCN2C(=O)c2ccc(C3CCCCC3)cc2)c1 (centres undefined)	·	·	0.0%	·
CC1CCCN(CC(O)CN)C1 (centres undefined)	-4.5%	-12.9%	14.0%	23.0%
Cc1ccc2oc(C(=O)N3CCCCCC3)c(C)c2c1	-13.7%	-20.2%	-12.6%	13.1µM*
COc1cc2c3nc4n(c(=O)c3n(CC(=O)NCC3CCCO3)c2cc1OC)CCS4 (centres undefined)	25.1%	0.9%	-7.0%	1.5%
CCCN(C(=O)CCSc1ccc(F)cc1)c1c(N)n(Cc2ccccc2)c(=O)[nH]c1=O	8.0%	11.7µM*	-1.1%	4.65µM*
CCOc1ccccc1N1CC(C(=O)Nc2cc(Cl)ccc2-n2cncn2)CC1=O (centres undefined)	-6.8%	18.5%	-17.7%	8.6%
COc1ccc(CC(=O)NCc2ccc(F)cc2)cc1S(=O)(=O)N1CCOCC1	4.7%	?	8.6%	?
